The target of test [1] is T1, Methionyl-tRNA synthetase, putative (Leishmania donovani (strain BPK282A1)) (UniProt E9BF75).
T1 sequence (whole entry): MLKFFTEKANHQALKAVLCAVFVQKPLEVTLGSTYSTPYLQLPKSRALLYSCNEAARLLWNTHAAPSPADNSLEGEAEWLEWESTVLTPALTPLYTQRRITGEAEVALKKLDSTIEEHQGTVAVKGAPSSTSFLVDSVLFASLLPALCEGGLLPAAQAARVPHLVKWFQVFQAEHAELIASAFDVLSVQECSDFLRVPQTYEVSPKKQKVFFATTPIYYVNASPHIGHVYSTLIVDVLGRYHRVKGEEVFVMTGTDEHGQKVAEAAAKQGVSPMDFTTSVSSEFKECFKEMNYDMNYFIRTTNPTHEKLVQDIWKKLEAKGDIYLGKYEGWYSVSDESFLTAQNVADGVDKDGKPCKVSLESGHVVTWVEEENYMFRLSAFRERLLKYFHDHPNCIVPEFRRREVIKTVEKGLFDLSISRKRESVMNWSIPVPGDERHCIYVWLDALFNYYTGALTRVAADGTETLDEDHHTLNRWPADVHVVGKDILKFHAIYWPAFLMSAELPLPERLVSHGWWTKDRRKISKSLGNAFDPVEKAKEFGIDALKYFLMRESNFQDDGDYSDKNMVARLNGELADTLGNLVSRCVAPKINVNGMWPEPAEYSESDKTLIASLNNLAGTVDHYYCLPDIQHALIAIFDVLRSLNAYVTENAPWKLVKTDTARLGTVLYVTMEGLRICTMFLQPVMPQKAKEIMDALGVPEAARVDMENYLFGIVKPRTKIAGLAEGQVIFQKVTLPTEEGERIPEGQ
The experiment in a line: Leishmania donovani Methionine tRNA synthetase (LdMetRS):v7. Dose response assay. In kind it is functional. Also on record: conc 80 nM, time 150 minutes.

Test [2] addresses AMP-activated protein kinase, AMPK (Homo sapiens) (UniProt P54646+O43741+P54619+Q9UGJ0+Q9Y478+Q13131+Q9UGI9). The experiment in a line: AMP-dependent Kinase enzyme assay. An in vitro enzyme assay that detects ADP turnover that is directly proportional to AMPK activity. This uses naive AMPK that is activated during the assay with MK-8722. In kind it is functional. Also on record: scale not given: direction of the effect not stated beside the values. The settings on record: 30 µM.

For test [3], the target named is Protein translocase subunit SecA (Escherichia coli (strain K12)) (UniProt P10408). Put plainly: Assay to Identify E. coli SecA ATPase Inhibitors. In kind it is functional. More on the design: scale not given: direction of the effect not stated beside the values. As to conditions: 30 µM.
Test [4] has as its target T2, Ubiquitin-activating enzyme e1, putative (Leishmania donovani (strain BPK282A1)) (UniProt E9BSI1).
T2 sequence (whole entry): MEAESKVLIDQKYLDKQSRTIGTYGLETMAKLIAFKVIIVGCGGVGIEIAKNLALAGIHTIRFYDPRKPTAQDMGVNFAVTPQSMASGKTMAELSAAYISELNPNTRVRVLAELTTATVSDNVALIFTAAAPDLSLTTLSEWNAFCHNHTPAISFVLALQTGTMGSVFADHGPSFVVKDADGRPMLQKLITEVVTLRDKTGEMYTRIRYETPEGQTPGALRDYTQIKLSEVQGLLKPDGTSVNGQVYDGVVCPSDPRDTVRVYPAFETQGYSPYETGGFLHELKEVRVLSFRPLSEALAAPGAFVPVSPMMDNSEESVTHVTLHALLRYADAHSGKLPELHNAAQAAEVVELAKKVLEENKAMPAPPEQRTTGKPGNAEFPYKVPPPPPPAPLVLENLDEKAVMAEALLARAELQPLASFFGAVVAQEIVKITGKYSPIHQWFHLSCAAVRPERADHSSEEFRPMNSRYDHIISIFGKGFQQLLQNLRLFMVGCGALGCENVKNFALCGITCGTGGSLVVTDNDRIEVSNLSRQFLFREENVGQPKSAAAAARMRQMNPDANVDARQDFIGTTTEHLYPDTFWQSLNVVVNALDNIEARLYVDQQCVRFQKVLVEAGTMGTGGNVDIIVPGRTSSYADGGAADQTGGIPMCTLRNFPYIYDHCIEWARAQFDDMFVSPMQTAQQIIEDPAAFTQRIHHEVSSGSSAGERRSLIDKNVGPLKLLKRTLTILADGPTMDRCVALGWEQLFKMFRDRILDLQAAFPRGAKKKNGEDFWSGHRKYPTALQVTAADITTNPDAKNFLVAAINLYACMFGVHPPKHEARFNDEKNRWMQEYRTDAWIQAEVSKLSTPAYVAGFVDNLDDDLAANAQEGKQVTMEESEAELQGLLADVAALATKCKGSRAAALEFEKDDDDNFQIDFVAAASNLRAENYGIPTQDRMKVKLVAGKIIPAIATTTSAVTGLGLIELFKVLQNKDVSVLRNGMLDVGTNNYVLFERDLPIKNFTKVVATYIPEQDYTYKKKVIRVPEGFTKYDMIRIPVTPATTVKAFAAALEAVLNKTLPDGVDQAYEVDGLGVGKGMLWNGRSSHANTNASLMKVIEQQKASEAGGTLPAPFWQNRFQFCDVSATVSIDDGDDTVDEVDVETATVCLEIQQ
Put plainly: Leishmania donovani Ubiquitin Activating Enzyme (LdE1). Type of test: functional. More on the design: scale not given: direction of the effect not stated beside the values. As to conditions: 30 µM.

The target of test [5] is Sialic acid-binding Ig-like lectin 9 (Homo sapiens) (UniProt Q9Y336). The experiment in a line: Hs-Siglec9 ALPHAscreen SOP 20170721. As to conditions: 10 µM. More on the design: scale not given: direction of the effect not stated beside the values. In general terms: Bead proximity is the source of the signal in Alpha formats.
Another test has as its system Trypanosoma cruzi. Put plainly: Trypanosoma cruzi phosphomannomutase and mannose-1-phosphate guanylyltransferase assay. Type of test: functional. More on the design: scale not given: direction of the effect not stated beside the values. The settings on record: 10 µM.
The target of test [6] is T3, Arginase-2, mitochondrial (Homo sapiens) (UniProt P78540).
T3 sequence (whole entry): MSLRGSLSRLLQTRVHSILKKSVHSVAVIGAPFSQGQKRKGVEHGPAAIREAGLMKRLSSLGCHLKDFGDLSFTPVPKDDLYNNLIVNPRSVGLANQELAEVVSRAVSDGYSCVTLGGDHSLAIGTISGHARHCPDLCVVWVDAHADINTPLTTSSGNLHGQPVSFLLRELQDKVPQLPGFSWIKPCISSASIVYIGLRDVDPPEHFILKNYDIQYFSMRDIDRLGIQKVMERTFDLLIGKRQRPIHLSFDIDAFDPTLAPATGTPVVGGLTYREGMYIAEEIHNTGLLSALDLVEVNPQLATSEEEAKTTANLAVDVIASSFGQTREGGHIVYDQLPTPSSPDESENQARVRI
Put plainly: in vitro enzyme assay to detect the production of urea directly proportional to the activity of Arginase II. In kind it is functional. More on the design: scale not given: in the data most compounds retested in dose-response had high values. The settings on record: 33.3 µM.

Test [7] addresses T4, Proteasome subunit beta (Trypanosoma cruzi) (UniProt O96673).
T4 sequence (whole entry): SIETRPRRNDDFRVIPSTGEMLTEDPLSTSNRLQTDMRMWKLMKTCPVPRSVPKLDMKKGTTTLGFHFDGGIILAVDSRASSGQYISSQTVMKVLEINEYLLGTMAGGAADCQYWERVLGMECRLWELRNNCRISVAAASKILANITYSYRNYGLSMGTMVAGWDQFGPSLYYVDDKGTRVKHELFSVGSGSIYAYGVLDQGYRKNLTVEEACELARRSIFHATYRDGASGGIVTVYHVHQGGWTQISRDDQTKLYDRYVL
The experiment in a line: Trypanosoma cruzi proteasome chymotrypsin-like activity (TcProtChymo) assay. Type of test: functional. More on the design: scale not given: in the data most compounds retested in dose-response had high values. As to conditions: 9.37 µM.

The species entered for another test is Homo sapiens. The experiment in a line: To identify inhibition of the IFN signalling (Jak-Stat) pathway via expression of an eGFP reporter gene under the control of an IFN-stimulated response element (ISRE) containing MxA promoter. More on the design: scale not given: direction of the effect not stated beside the values. In kind it is functional. As to conditions: 30 µM. (In general: A reporter such as luciferase makes a cellular process visible.)

For test [8], the target named is T5, Tyrosyl-tRNA synthetase, putative (Trypanosoma cruzi (strain CL Brener)) (UniProt Q4DSP6).
T5 sequence (whole entry): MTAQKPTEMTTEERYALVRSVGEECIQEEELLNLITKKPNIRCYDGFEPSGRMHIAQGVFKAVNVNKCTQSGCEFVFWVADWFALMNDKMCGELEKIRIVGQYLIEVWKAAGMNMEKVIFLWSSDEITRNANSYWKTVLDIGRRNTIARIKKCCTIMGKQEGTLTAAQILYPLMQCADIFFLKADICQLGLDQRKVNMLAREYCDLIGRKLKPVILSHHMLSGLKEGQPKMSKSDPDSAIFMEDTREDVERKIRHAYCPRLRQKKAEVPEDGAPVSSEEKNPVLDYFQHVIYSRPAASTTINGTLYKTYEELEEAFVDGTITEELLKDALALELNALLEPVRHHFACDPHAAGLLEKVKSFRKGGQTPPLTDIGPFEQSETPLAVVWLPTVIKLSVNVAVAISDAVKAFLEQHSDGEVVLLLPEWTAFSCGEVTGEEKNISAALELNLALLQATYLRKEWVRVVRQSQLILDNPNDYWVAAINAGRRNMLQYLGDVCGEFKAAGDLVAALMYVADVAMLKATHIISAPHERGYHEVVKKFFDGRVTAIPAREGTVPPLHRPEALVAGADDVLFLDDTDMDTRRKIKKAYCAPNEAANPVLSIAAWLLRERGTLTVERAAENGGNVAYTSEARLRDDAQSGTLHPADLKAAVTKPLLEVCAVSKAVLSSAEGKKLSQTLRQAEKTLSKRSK
Put plainly: Trypanosoma cruzi tyrosyl tRNA synthetase (TcYRS) _High Tyrosine SOP. Type of test: functional. Also on record: scale not given: in the data most compounds retested in dose-response had high values. As to conditions: 30 µM.

Test [9] addresses T5, Tyrosyl-tRNA synthetase, putative (Trypanosoma cruzi (strain CL Brener)). The experiment in a line: Trypanosoma cruzi tyrosyl tRNA synthetase (TcYRS) SOP. Type of test: functional. Also on record: scale not given: direction of the effect not stated beside the values. As to conditions: 30 µM.
The target in test [10] is Chromo domain-containing protein 1 (Saccharomyces cerevisiae (strain ATCC 204508 / S288c) (Baker's yeast)) (UniProt P32657). The experiment in a line: ScCHD-1 Enzyme Inhibition Assay. More on the design: scale not given: in the data most compounds retested in dose-response had high values. In kind it is functional. The settings on record: 30 µM.

For part of these data: Entries with a potency or affinity are not part of this list. Bounds are passed on as bounds.

Sequence of Protein translocase subunit SecA (Escherichia coli (strain K12)) (P10408 whole entry): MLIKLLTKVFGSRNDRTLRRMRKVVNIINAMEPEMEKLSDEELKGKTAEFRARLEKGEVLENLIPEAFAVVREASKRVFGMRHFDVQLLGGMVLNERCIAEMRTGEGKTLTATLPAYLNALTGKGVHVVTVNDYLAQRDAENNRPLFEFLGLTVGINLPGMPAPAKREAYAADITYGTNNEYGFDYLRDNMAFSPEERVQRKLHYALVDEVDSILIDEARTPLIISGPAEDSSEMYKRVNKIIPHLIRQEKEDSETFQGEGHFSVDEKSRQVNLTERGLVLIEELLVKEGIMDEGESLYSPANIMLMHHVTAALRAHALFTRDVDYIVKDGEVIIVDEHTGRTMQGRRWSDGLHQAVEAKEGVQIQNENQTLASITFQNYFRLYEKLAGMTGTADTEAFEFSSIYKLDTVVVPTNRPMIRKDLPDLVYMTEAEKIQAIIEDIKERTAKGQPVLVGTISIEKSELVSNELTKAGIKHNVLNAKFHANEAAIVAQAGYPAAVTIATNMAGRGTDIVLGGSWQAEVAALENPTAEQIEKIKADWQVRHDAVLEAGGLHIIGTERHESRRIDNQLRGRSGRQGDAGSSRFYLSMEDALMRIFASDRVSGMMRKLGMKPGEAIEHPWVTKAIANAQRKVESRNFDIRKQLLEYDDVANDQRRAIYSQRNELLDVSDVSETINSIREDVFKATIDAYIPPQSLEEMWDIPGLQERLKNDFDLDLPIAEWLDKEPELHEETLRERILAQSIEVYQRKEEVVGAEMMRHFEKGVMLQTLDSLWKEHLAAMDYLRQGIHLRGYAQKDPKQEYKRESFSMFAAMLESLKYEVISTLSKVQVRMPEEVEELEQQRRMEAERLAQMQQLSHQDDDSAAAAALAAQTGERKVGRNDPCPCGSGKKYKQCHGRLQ
Sequence of Sialic acid-binding Ig-like lectin 9 (Homo sapiens) (Q9Y336 whole entry): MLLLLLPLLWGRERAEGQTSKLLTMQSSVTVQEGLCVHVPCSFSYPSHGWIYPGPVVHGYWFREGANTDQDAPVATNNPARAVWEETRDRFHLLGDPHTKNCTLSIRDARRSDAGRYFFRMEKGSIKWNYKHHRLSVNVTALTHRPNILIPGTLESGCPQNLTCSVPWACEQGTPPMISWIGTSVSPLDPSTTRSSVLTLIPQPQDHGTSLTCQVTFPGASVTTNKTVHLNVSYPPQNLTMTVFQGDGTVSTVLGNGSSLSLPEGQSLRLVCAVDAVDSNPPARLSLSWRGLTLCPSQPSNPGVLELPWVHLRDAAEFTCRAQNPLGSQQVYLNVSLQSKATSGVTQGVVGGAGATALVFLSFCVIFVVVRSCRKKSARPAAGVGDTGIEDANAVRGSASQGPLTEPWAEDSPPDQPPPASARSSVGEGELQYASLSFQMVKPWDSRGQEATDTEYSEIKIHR
Sequence of Chromo domain-containing protein 1 (Saccharomyces cerevisiae (strain ATCC 204508 / S288c) (Baker's yeast)) (P32657 whole entry, the tested form may be a part): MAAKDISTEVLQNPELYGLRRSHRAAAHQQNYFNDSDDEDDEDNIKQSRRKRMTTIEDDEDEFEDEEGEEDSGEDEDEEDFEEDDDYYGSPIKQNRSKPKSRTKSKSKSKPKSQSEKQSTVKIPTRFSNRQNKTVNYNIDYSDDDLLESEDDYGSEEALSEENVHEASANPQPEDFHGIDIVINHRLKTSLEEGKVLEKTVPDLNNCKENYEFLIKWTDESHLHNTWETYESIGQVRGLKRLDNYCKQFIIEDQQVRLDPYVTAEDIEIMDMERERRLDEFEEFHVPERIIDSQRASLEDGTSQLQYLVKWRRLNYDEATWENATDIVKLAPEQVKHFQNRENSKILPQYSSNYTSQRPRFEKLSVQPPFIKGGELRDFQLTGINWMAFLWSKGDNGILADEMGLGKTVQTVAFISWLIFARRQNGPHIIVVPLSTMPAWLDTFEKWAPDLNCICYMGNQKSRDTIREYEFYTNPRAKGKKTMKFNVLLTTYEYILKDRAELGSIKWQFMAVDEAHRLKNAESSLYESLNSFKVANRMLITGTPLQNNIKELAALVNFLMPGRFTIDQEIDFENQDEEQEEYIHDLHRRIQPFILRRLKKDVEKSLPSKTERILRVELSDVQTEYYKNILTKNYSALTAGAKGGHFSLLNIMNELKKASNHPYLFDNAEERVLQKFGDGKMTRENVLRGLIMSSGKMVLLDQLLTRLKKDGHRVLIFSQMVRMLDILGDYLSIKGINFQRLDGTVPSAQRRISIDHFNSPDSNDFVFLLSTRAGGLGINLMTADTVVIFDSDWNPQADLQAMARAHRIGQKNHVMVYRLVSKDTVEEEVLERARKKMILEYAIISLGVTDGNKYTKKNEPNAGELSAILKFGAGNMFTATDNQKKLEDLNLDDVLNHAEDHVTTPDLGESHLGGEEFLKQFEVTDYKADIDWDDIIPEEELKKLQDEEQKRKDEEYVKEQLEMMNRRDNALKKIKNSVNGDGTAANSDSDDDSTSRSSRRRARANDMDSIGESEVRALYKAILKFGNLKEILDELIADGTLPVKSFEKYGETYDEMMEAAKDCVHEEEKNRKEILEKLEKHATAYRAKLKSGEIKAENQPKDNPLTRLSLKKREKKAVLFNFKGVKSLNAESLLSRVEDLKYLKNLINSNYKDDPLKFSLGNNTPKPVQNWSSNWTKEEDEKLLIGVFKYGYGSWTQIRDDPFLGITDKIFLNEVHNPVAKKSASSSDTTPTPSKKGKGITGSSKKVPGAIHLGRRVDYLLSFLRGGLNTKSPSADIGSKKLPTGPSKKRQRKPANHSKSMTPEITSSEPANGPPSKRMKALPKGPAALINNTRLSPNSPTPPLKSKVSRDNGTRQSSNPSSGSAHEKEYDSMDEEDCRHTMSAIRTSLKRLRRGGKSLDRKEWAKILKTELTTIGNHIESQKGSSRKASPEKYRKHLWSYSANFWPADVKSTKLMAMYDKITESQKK

Consider `O=C(c1cc(=O)n(-c2ccccc2)[nH]1)N1CCCC(c2ccn[nH]2)C1` (stereo not drawn), for which the PXC50 came to 4.26 in [1] (BOTTOM 0.320076031, HILLSLOPE 1.262872317, MAX_EFFECT 68.45753899, TOP 100.0); 4.31 in [1] (BOTTOM -1.400745031, HILLSLOPE 1.149427593, MAX_EFFECT 63.75838926, TOP 91.13261067); 4.18 in test [1] (BOTTOM -5.915072335, HILLSLOPE 1.793815397, MAX_EFFECT 65.97222222, TOP 99.62132459). Also, in test [2], the Percent Effect is -16.1%.
Turning to `O=C(c1ccc(F)c(Cl)c1)N1C[C@@H]2CC[C@H](C1)N(Cc1ccccc1)C2`, the PXC50 in test [1] (MAX_EFFECT 29.03225806), in test [1] (MAX_EFFECT 41.91419142) and in [1] (MAX_EFFECT 44.92753623) was under 4 each time. Further, the Percent Effect in [3] is -1.36%; in test [4], -13.7%; in test [2], 5.89%; in test [5], 19.2%; with Trypanosoma cruzi, -6.15%; in test [6], 1.6%. The Percent Effect in test [7] is 11.2%; in the test listed under Homo sapiens it was -10.1%; in test [8], 11.5%; in test [9] it was 25.9%; in test [10] it was 0.975%.
